# Results taken from ChEMBL document CHEMBL3988442, “University of Dundee, Small-Polar-MMV Screening Library” (2021).
# The whole screen tested about 48,000 compounds, of which about 13,000 (27%) showed an effect of 50% or more. The list shows a part of the results.
# Test system: Wolbachia pipientis
# Test: Anti-Wolbachia Cell-Based Screen
# Assay type: functional
# Design: scale not given: in the data most compounds retested in dose-response had high values
# Details: 5 µM
row,Compound,Percent Effect [%]
1,O=C(COCCOc1ccccc1)N1CCCC(n2ccnc2)C1 (stereo not drawn),75.36
2,COCCN(C)CCN1CC2(CCN(C3CCOC3)CC2)OC1=O (stereo not drawn),-5.724
3,O=C(Cn1cccn1)NCC1CCCN(Cc2ccccc2)C1 (stereo not drawn),8.029
4,N#CCC(=O)NCc1nnc2n1CCN(Cc1ccco1)C2,-13.02
5,CCOC(=O)N1CCN(C(=O)C2Cc3ccccc3CN2C)CC1 (stereo not drawn),6.849
6,COc1cccc(CNCc2nnc3n2CC(C(F)(F)F)CC3)c1 (stereo not drawn),-16.12
7,Cc1nc(CN2CCC3(CCCN(Cc4ccoc4)C3)C2=O)cs1.O=C(O)C(F)(F)F.O=C(O)C(F)(F)F (stereo not drawn),117.4
8,Cc1nc(CN2CCN(c3ncnc4ccccc34)CC2)no1,-20.36
9,COc1ccc(CN2CCCCC2Cn2nc(C)nc2C)cc1F (stereo not drawn),112.6
10,CC(C)c1noc(C(C)N2CCN(Cc3nc4ccccc4[nH]3)CC2)n1 (stereo not drawn),-18.96
11,CCc1cnc(N2CCN(Cc3ccncc3)CC2)s1,-22.29
12,Cc1cnc(N2Cc3nccn3CC(Cn3nc(C)nc3C)C2)nc1 (stereo not drawn),1.951
13,Cc1noc2nc(C3CC3)c(Cl)c(C(=O)O)c12,111.5
14,CNS(=O)(=O)c1ccc(CN2CCC(c3ccncc3)CC2)cc1,-2.48
15,Cc1cnn(CC(=O)N2CCC3(CCC(=O)N(CCCO)C3)CC2)c1,-87.52
16,CN1CCN(C(=O)c2ccc(=O)n(C)c2)Cc2ccccc21,-3.616
17,Cl.OC1(Cn2ccc3ncccc32)CCN(Cc2ccccn2)CC1,-13.22
18,COc1cccc(CC(=O)N2CCc3ncnc(C)c3CC2)c1,-6.07
19,C1CCN(Cc2nnn3c2CN(CC2CC2)CCC3)C1,3.513
20,COc1cc(CNCCc2cnn(C)c2)cc2c1OCCO2,-13.22
21,CCOC(=O)[C@@H]1CN2CCNC[C@@H]2[C@H]1c1ccccc1,110.8
22,Cc1cc(N2CCN(C(=O)[C@@H]3C[C@@H]4C=C[C@H]3C4)CC2)nc2ccccc12,54.26
23,CCCNC(=O)CNc1ccc(C(=O)N2CCCCC2C)cc1C (stereo not drawn),-8.167
24,COC(=O)COc1nc(CC(C)C)c2c(c1C#N)CCCC2,13.1
25,Cc1noc(C)c1CN1CCN(Cc2nccn2C)CC1,-9.314
26,O=C(c1cnc(-c2ccccn2)s1)N1CCCC1Cn1cccn1 (stereo not drawn),117.3
27,CCN(CCNC(=O)c1ccccc1OCCOC)C1CC1,11.11
28,Cc1csc2c(N3CCC(NCCc4ccnn4C)CC3)ncnc12,1.51
